Columns and labels:
Conditions in all cases: concentration: 1 μM, replicates: in singlicate; n = 1
EPHB4 = system: EPHB4
EPHB6 = system: EPHB6
ERBB2 = system: ERBB2
ERBB3 = system: ERBB3
ERBB4 = system: ERBB4
ERK1 = system: T1, ERK1
T1 construct: gene MAPK3

ERK2 = system: T2, ERK2
T2 construct: gene MAPK1

ERK3 = system: T3, ERK3
T3 construct: gene MAPK6

ERK4 = system: T4, ERK4
T4 construct: gene MAPK4

ERK5 = system: T5, ERK5
T5 construct: gene MAPK7
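Note: KINOMEscan kinase panel screen.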

SMILES | %Inh (EPHB4) | %Inh (EPHB6) | %Inh (ERBB2) | %Inh (ERBB3) | %Inh (ERBB4) | %Inh (ERK1) | %Inh (ERK2) | %Inh (ERK3) | %Inh (ERK4) | %Inh (ERK5)
CNc1nc(-c2ccc3c(N)n[nH]c3c2)cc(N2C[C@@H](C(=O)Nc3ccccc3)CC[C@H]2C)n1 [GSK2298859] | 14% | 9% | 12% | 0% | 19% | 0% | 0% | 6% | 0% | 0%
CC[C@@H]1CO[C@H](C(=O)Nc2ccccc2)CN1c1cc(-c2ccc3c(N)n[nH]c3c2)nc(NC)n1 [GSK2376236] | 16% | 3% | 8% | 0% | 18% | 0% | 0% | 8% | 42% | 7%
CCCCc1nn2ncccc2c1-c1ccnc(NC2CC2)n1 [GW684374] | 4% | 39% | 21% | 0% | 16% | 0% | 0% | 3% | 27% | 0%
Cc1ccc(-c2nc(Nc3ccncc3)c3ccccc3n2)s1 [GSK189015] | 22% | 2% | 0% | 0% | 31% | 17% | 100% | 0% | 0% | 0%
COc1cccc(C2=C(Nc3cc(Cl)c(O)c(Cl)c3)C(=O)NC2=O)c1 [SB-390767] | 18% | 46% | 0% | 3% | 4% | 0% | 0% | 0% | 0% | 0%
CCn1c(-c2ccccc2)nc2cnccc21 [SB-733416] | 16% | 0% | 0% | 0% | 0% | 0% | 18% | 0% | 0% | 37%
Cc1ccc(NC(=O)Nc2ccccc2)cc1-c1ccc(C(=O)Nc2ccncc2)cc1 [GSK1398471] | 26% | 12% | 0% | 0% | 0% | 6% | 0% | 8% | 18% | 0%
CC(=O)c1cccc(NC(=O)NC2CCN(c3ccnc(Nc4ccc(F)cc4)n3)C2)c1 (centres unmarked) [GSK1379710] | 4% | 19% | 15% | 8% | 6% | 0% | 0% | 0% | 30% | 12%
Cc1ccccc1-c1cc(-c2c[nH]nc2-c2ccccn2)ccn1 [GW680061] | 10% | 4% | 22% | 0% | 25% | 1% | 0% | 0% | 25% | 0%
O=C(Nc1n[nH]c2nc(-c3cccs3)c(Br)cc12)C1CC1 [SB-735297] | 0% | 39% | 0% | 0% | 0% | 0% | 0% | 0% | 0% | 0%
CNc1nc(-c2ccc3c(N)n[nH]c3c2)cc(N2C[C@@H](C(=O)NC3CCCCC3)OC[C@H]2C)n1 [GSK2375584] | 14% | 0% | 27% | 15% | 24% | 0% | 1% | 0% | 8% | 0%
Cc1cnc(N)c(/C=C/c2cncc(C(=O)NCCc3ccc(Cl)cc3Cl)c2)c1.Cl [GSK190937] | 9% | 0% | 7% | 0% | 0% | 7% | 0% | 0% | 6% | 0%
Nc1nccc(-c2c(-c3ccc(F)cc3)ncn2C2CCN(Cc3ccccc3)CC2)n1 [SB-219980] | 17% | 58% | 18% | 0% | 19% | 0% | 21% | 0% | 0% | 0%
COc1ccc(CSc2nnc(-c3ccc4ncsc4c3)o2)cc1C(F)(F)F | 18% | 0% | 0% | 0% | 0% | 0% | 30% | 0% | 0% | 0%
Fc1ccc(-c2nc3n(c2-c2ccncc2)CCS3)cc1 [GI98581] | 2% | 7% | 0% | 3% | 8% | 10% | 25% | 5% | 0% | 0%
Cc1ccccc1Cn1ccn2c(=O)cc(N3CCOCC3)nc12 [GSK2269905] | 19% | 0% | 23% | 0% | 20% | 4% | 0% | 15% | 14% | 0%

SMILES | %Inh (EPHB4) | %Inh (EPHB6) | %Inh (ERBB2) | %Inh (ERBB3) | %Inh (ERBB4) | %Inh (ERK1) | %Inh (ERK2) | %Inh (ERK3) | %Inh (ERK4) | %Inh (ERK5)
c1ccc(-c2ccnc3[nH]ccc23)cc1 [SB-693578] | 1% | 29% | 33% | 14% | 0% | 0% | 3% | 0% | 1% | 0%
COc1ccc(Nc2nccc(N3CCC(NC(=O)c4cc5ccccc5s4)C3)n2)cc1 (centres unmarked) [GSK1379738] | 0% | 17% | 1% | 8% | 0% | 0% | 0% | 0% | 15% | 0%
O=c1cc(N2CCOCC2)nc2n(Cc3cccc(Cl)c3Cl)c3ccccc3n12 [GSK2299009] | 0% | 33% | 6% | 0% | 10% | 0% | 15% | 26% | 45% | 0%
COc1ccc(Nc2nccc(N3CCC(NC(=O)C(C)c4ccc(Cl)cc4)C3)n2)cc1 (centres unmarked) [GSK1379735] | 7% | 18% | 11% | 9% | 0% | 0% | 0% | 0% | 0% | 0%
CS(=O)(=O)CCNCc1nc(-c2ccc3ncnc(Nc4ccc5c(cnn5Cc5ccccc5)c4)c3c2)cs1.Cl.Cl [GW569716] | 8% | 21% | 100% | 98% | 92.4% | 4% | 10% | 0% | 0% | 0%
COc1ccc(-c2coc3ccc(-c4nnc(C)o4)cc23)cc1 | 24% | 0% | 0% | 0% | 0% | 0% | 0% | 0% | 1% | 1%
Nc1ncnc2occ(-c3ccc4c(c3)CCN4C(=O)Cc3cc(F)ccc3F)c12 [GSK2645446] | 6% | 87% | 30% | 11% | 0% | 0% | 0% | 21% | 0% | 0%
Cc1ccc(NC(=O)c2ccc(Cl)cc2)cc1-c1ccc(C(=O)Nc2ccncc2)cc1 [GSK1398467] | 30% | 0% | 30% | 0% | 12% | 0% | 0% | 0% | 19% | 0%
COc1cc2ncnc(Nc3cccc(Br)c3)c2cc1OC.Cl [GI230329] | 21% | 3% | 97.1% | 41% | 72% | 0% | 0% | 6% | 22% | 0%
CNc1cc(-c2ccc3c(N)n[nH]c3c2)nc(N)n1 [GSK2224810] | 19% | 0% | 32% | 0% | 0% | 0% | 0% | 3% | 7% | 0%
CSc1ccc(-c2nc3n(c2-c2ccncc2)CCC3)cc1 [SKF-105561] | 21% | 15% | 0% | 0% | 3% | 0% | 0% | 0% | 0% | 0%
Cc1cccc2c(-c3ccncn3)c(-c3ccc(F)cc3)nn12 [GW515532] | 2% | 21% | 0% | 0% | 0% | 0% | 0% | 0% | 1% | 0%
O=C(Nc1n[nH]c2cc(-c3ccsc3)ccc12)C1CC1 [SB-732932] | 9% | 18% | 0% | 5% | 9% | 0% | 7% | 0% | 1% | 3%
Cc1nccc(-c2c(-c3ccc(F)cc3)ncn2CCCN2CCOCC2)n1.Cl [SB-282975] | 0% | 15% | 0% | 34% | 0% | 6% | 8% | 0% | 96.5% | 25%
O=C1NC(=O)C(c2ccc(Cl)cc2)=C1Nc1cccc(Cl)c1 [SB-317651] | 0% | 8% | 14% | 0% | 0% | 0% | 8% | 0% | 0% | 0%
CS(=O)(=O)CCNCc1nc(-c2ccc3ncnc(Nc4ccc(OCc5ccccc5)c(Cl)c4)c3c2)cs1.Cl [GW582764] | 8% | 0% | 100% | 58% | 97.8% | 0% | 0% | 0% | 0% | 0%
